Experimental findings from PubChem BioAssay AID504809 (National Center for Advancing Translational Sciences (NCATS), 2011) are described below.

Structures are written as SMILES. Inconclusive results are not listed. The source made the active and inactive calls. Calls follow the shape of the dose curve; as a rule, active = well fitted curve in the direction sought with a large enough effect; inconclusive = small, poorly fitted or top-dose-only effect, or another doubt; inactive = no such curve, though single readings can be large or run the other way.

The assay can be described thus: Followup screen for small molecules that induce DNA re-replication in MCF 10A normal breast cells. Particulars: MCF 10A DNA re-replication, Hoechst nuclear intensity, 48 h; series mostly up to 46.1 µM; re-replication activation: at the top concentration. The text has this: NIH Molecular Libraries Probe Production Network [MLPCN] NIH Chemical Genomics Center [NCGC] MLPCN Grant: Fast Track K99 CA136555 Assay Provider: Melvin DePamphilis, NICHD, NIH Assay Overview Eukaryotic cells normally restrict genome duplication to once per cell division. When this process is aberrant, DNA re-replication occurs when cells reinitiate DNA replication before the first round of replication is complete. DNA re-replication induces the DNA damage response, arrests cell proliferation, and triggers apoptosis. The cell cycle components cyclin A, Cdt-1, Cdc6 and geminin are critical regulators of this process and their misregulation results in DNA re-replication in normal and cancer cells. To identify compounds that induce re-replication in normal cells, an image-based assay was used to measure DNA content of nuclei, as detected by the fluorescent DNA binding dye, Hoechst. Cell nuclei were imaged by a fluorescence scanning plate imager and compounds that induce DNA re-replication were identified by the increase of nuclei with elevated fluorescence intensity.
Assay Protocol Summary For screening, 250 cells in 5 uL/well were dispensed into black clear 1536-well plates (Aurora) using a solenoid-based dispenser. Following transfer of 23 nL compound or DMSO vehicle by a pin tool, the plates were incubated 48 hr at 37 C and 5% CO2. After addition of 1 uL/well Hoescht stain, the plates were incubated 40 min at 37 C, 5% CO2 and total intensity of fluorescent objects (nuclei) were enumerated by an Acumen Explorer Ex3 (TTP LabTech) fluorescence scanning plate imager (405 nm excitation, 500-530 nm emission). Keywords: NIH Roadmap, MLPCN, MLI, MLSMR, qHTS, NCGC, DNA replication, cancer
As for `CC(=O)[O-].CCN(CC)C(=S)SSC(=S)N(CC)CC.[Cu+]`, the Potency was 190 nM (active).

Consider `CC(=O)[O-].CS(C)=O.[Cu+]`, for which the “re-replication activation” value was -7.36% (inactive).

On to `CCN(CC)C(=S)SSC(=S)N(CC)CC.[Cl-].[Cl-].[Cu+2]`, for which the Potency was 95 nM (active).

On to `CCN(CC)C(=S)SSC(=S)N(CC)CC`, for which the Potency is 21300 nM (active).

`CS(C)=O.[Cl-].[Cl-].[Cu+2]`: the “re-replication activation” value was -11.4% (inactive).
